Screening results deposited in PubChem BioAssay by National Center for Advancing Translational Sciences (NCATS).
TRPV1 PAM: enhances activation of the human vanilloid receptor TRPV1 | Q8NER1 | potentiation, % at 8.33 µM | TRPV1-expressing cells, Fluo-8 calcium influx, capsaicin EC20 potentiation | actives 0.02% (n = 320,000) | AID 540277; in the data active = potentiation above about 80%; inconclusive = between about 30% and that limit; also: 0% is about no effect
Target sequence (Q8NER1 whole entry, looked up): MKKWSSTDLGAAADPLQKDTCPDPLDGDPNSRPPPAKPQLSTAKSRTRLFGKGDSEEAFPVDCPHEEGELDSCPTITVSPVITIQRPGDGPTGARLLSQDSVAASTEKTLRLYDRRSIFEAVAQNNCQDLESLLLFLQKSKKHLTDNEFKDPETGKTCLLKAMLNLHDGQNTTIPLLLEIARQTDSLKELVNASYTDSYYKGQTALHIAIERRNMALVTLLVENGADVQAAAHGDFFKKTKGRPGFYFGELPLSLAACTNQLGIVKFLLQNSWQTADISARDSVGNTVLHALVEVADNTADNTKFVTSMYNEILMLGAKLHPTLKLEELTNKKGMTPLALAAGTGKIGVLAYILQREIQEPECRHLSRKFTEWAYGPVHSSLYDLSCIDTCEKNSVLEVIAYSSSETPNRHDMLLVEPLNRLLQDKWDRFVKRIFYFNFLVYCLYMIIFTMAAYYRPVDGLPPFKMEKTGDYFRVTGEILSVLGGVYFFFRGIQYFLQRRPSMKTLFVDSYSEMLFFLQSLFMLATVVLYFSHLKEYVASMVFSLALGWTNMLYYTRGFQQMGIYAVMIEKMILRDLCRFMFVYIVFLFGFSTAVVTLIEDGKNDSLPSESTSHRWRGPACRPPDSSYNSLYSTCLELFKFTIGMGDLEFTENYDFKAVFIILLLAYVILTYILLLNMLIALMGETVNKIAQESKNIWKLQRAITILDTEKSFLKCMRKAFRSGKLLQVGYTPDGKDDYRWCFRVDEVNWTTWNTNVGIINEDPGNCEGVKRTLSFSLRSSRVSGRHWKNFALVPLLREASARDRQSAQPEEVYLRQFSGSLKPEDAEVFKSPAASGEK
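TRPV1-expressing cells were cultured overnight at 35.5C and loaded with Fluo-8 calcium dye for 40 to 90 min at room temperature. After a 10 s baseline, compound was added and calcium influx was read kinetically for 3 min (ex 480/em 520 nm).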
TRPML1 ag: agonists of human TRPML1 channel; Q9GZU1; TRPML1-expressing cells, Ca2+ dye fluorescence, FDSS; activation, % (no concentration beside the values); actives 0.12% (n = 410,000); AID 624414; in the data active = activation above about 50%; inconclusive = mostly about 30% to 49%; also: 0% is about no effect
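Tetracycline-induced TRPML1-DL cells are seeded and incubated overnight before loading with a no-wash Ca2+ dye and quencher. Agonist activity is taken from the 110 s fluorescence read following compound pin-transfer on an FDSS, before EC80 54-4 challenge.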
TRPML1 blocker: human mucolipin-1 channel inhibition. Q9GZU1. TRPML1-inducible cells, Ca2+ dye fluorescence, FDSS; hits give low values; inhibition of EC80 agonist-evoked calcium signal. activity change, negative = inhibition, % (concentration not given with the values). actives 0.02% (n = 390,000). AID 624415; in the data active = activity change below about -50%; inconclusive = between about -30% and that limit;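 also: stimulus is agonist 54-4 at its EC80 concentration; % is scaled to controls: 0 for no effect and ±100 for the full control effect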
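Calcium fluorescence in TRPML1-DL cells induced overnight with Tet: a 110 s read after compound pin addition, then a 110 s antagonist read after challenge with 54-4 at 4 uM final (EC80).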
TRHR ag: TRH receptor (human) agonism. activation, % at 2 µM. actives 0.18% (n = 360,000). AID 493084. P34981. TRHR cells, calcium flux fluo-8, FDSS agonist mode; in the data active = activation above about 30%; also: 0% is about no effect
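Agonist-mode FDSS calcium read (Ex 480/Em 530, 1 s cycles) in 1536-well TRHR cells with fluo-8 dye, after 10-cycle baseline and 23 nL compound addition; TRH at EC20 (10 nM final) added afterwards for the enhancer phase.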
TRPV1 agonist: human TRPV1 agonism | TRPV1-expressing cells, Fluo-8 calcium influx, agonist mode | activation, % at 8.33 µM | actives 0.19% (n = 320,000); in the data active = activation above about 80%; inconclusive = between about 30% and that limit; also: 0% is about no effect
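Cells expressing TRPV1 were dye-loaded with Fluo-8 and read kinetically: 10 s baseline, 3 min after compound (agonist portion), then 2 min after EC20 capsaicin (allosteric enhancer portion). Calcium-bound dye fluorescence at 480/520 nm.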
TRHR PAM: TRH receptor (human) allosteric enhancement; actives 0.66% (n = 360,000); P34981; enhancement, % at 2 µM; AID 493056; TRHR cells, fluo-8 calcium fluorescence, EC20 TRH enhancement; in the data active = enhancement above about 30%; also: 0% is about no effect
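TRHR-expressing cells loaded with fluo-8 calcium dye were read kinetically (ex 480/em 530) during compound addition, then stimulated with an EC20 of TRH (10 nM final). Enhancement of the Gq-mediated intracellular calcium response was scored.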
An asterisk follows results filed as active. An excerpt weighted towards active compounds, which were near 0.99% of everything screened.

For NCCc1ccc(S(N)(=O)=O)cc1 the results were TRPV1 PAM -3.3, TRPML1 ag 1.2, TRPML1 blocker 5.1, TRHR ag 0.4, TRPV1 agonist 1.7 and TRHR PAM 39.8*.
`COc1ccc2[nH]cc(CCNCc3cccnc3)c2c1` gave TRPV1 PAM 1.7, TRPML1 ag 0.0, TRPML1 blocker -2.2, TRHR ag 0.4, TRPV1 agonist 0.1 and TRHR PAM 6.2.
For OC(CN1CC=C(c2ccccc2)CC1)c1ccccc1 (configuration not stated) the results were TRPV1 PAM 1.0, TRPML1 ag 0.1, TRPML1 blocker 9.3, TRHR ag 0.7, TRPV1 agonist 3.4 and TRHR PAM 35.1*.
`O=c1[nH]c(=S)n(-c2ccc(Cl)cc2)c(O)c1C=Nc1ccc(N2CCOCC2)cc1` gave TRPV1 PAM 2.9, TRPML1 ag 12.1, TRPML1 blocker -2.0, TRHR ag 12.8, TRPV1 agonist 4.1 and TRHR PAM 32.7*.
Screening O=C(Oc1ccc([N+](=O)[O-])cc1)N1CCN(/[N+]([O-])=N/Oc2ccc([N+](=O)[O-])cc2[N+](=O)[O-])CC1 returned TRPML1 ag 1.1 and TRPML1 blocker -25.9.
For O=P1(Oc2ccccc2)CC=CC(COCc2ccccc2)O1 (configuration not stated) the results were TRPML1 ag 0.5 and TRPML1 blocker -10.7.
Screening COc1ccc2[nH]cc(CCN=C(N)N)c2c1 returned TRPV1 PAM -0.8, TRPML1 ag 0.2, TRPML1 blocker 25.5, TRHR ag 0.5, TRPV1 agonist -6.4 and TRHR PAM 35.8*.
For CCOC(=O)C1CCCN(c2ccc([N+](=O)[O-])c3nonc23)C1 (configuration not stated) the results were TRPV1 PAM -9.8, TRPML1 ag 88.5*, TRPML1 blocker -6.3, TRHR ag 247.8*, TRPV1 agonist 105.1* and TRHR PAM 33.0*.
`CCn1c(O)c(C=Nc2ccc(N3CCOCC3)cc2)c(=O)n(CC)c1=S` gave TRPV1 PAM 1.7, TRPML1 ag inconclusive, TRPML1 blocker -2.7, TRHR ag 31.7*, TRPV1 agonist 20.5 and TRHR PAM 6.8.
Cc1ccc(C2=NCC(=O)N(CC(=O)N3CCCCC3)c3sc(C)c(C)c32)cc1 was read as TRPV1 PAM 7.3, TRPML1 ag 0.3, TRPML1 blocker -1.0, TRHR ag 0.6, TRPV1 agonist 2.3 and TRHR PAM 30.0*.
For O=C1NC(=O)N(c2ccccc2F)C(=O)/C1=C/c1ccc(Sc2nc3ccccc3[nH]2)o1 the results were TRPV1 PAM -9.5, TRPML1 ag inconclusive, TRPML1 blocker 2.2, TRHR ag 41.2*, TRPV1 agonist 13.8 and TRHR PAM 5.2.
For OC(COCc1ccc(Cl)cc1)CN1CC=C(c2ccccc2)CC1 (configuration not stated) the results were TRPV1 PAM 3.2, TRPML1 ag 1.1, TRPML1 blocker -2.1, TRHR ag -0.6, TRPV1 agonist 14.7 and TRHR PAM 9.5.
`COc1ccc(CCN)cc1O` gave TRPML1 ag -0.7 and TRPML1 blocker -0.3.
`CC(=O)NCC(N)C(=O)c1ccc(Cl)c(Cl)c1` (configuration not stated) gave TRPML1 ag -0.6.
`C/C=C1/C[C@@H](C)[C@@](C)(O)C(=O)OCC2=CCN3CC[C@@H](OC1=O)[C@@H]23` gave TRPML1 ag 0.2 and TRPML1 blocker 58.8.
CCN1/C(=C\C=C\C2=[N+](CC)c3ccccc3C2(C)C)C(C)(C)c2ccccc21 was read as TRPV1 PAM 7.7, TRPML1 ag 0.6, TRPML1 blocker 6.0, TRHR ag 124.0*, TRPV1 agonist inconclusive and TRHR PAM 5.3.
For COc1cc2nc(N3CCCN(C)CC3)nc(N(C)C3CCN(C)CC3)c2cc1OC the results were TRPML1 ag -0.1.
CCN(CC)c1ccc(/C=C/[N+](=O)[O-])cc1 was read as TRPV1 PAM -6.3, TRPML1 ag 70.9*, TRPML1 blocker 1.3, TRHR ag 72.2*, TRPV1 agonist inconclusive and TRHR PAM 0.4.
